# Measured values from PubChem BioAssay (NCI).
# Compounds without any hit were thinned out: in the full panel of roughly 83,000, 20% have a hit.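 The test compound was applied at a single concentration to cells in 96-well plates for 48 hours, and percent growth was recorded.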 Calls of active or inactive are those of the source. The calls were made as follows: active = growth percent below 10; inactive = the rest.
# Tested on: HL-60(TB) leukemia
# Assay: NCI-60 one-dose screen, 48 h (100 = growth as untreated, 0 = no growth, -100 = all killed)
# Conditions: 10 µM unless noted
row,Compound,growth
1,CC(C)c1ccc2c(N)c(C(=O)Nc3cccc(C(F)(F)F)c3)sc2n1,66.2% (inactive)
2,CC1(C)[C@@H](NCO)CC[C@]2(C)[C@H]3C(=O)C=C4[C@@H]5C[C@](C)(CO)CC[C@]5(C)CC[C@@]4(C)[C@]3(C)CC[C@@H]12,58.2% (inactive)
3,CCCSc1nc(NC2CC2)c(C#N)c(-c2ccc(OC)cc2)n1,81% (inactive)
4,COCOc1cc2oc(C(=O)N[C@@H](Cc3ccccc3)C(O)C(=O)NCc3ccccc3)c(C)c(=O)c2cc1OCOC (stereo partly drawn),96.5% (inactive)
5,O=C(Nc1cccc(C(F)(F)F)c1)c1cncc(C#Cc2cnc3ccc(N4CCOCC4)nn23)c1,-33% (active)
6,COc1ccccc1NC(=O)N/N=C/c1c[nH]c2ccccc12,5.87% (active)
7,Nc1nnc(-c2c[nH]c3ncc(Br)cc23)c(-c2c[nH]c3ccc(F)cc23)n1,-0.929% (active)
8,CS(=O)(=O)Nc1ccc(-c2ccc3c(c2)ncn3-c2ccc(NC(=O)Nc3ccc(Cl)c(C(F)(F)F)c3)cc2)cc1,-42.4% (active)
9,O=C(OCCOCCO)N(c1cccc(Br)c1)c1nc(SCCN2CCOCC2)nc2c1cnn2CC(Cl)c1ccc(Br)cc1 (stereo not drawn),-46.8% (active)
10,Clc1cccc(N/N=C/c2c[nH]c3ccc(Br)cc23)n1,5.14% (active)
11,O=C(Nc1nc2ccccc2s1)c1ccc(Br)cc1,99.1% (inactive)
12,Cc1cccc(C)c1Nc1nnc(-c2c[nH]c3ccccc23)o1,97.2% (inactive)
13,COc1ccc(C(=O)c2c(N)c(C#N)cn2-c2ccc([N+](=O)[O-])cc2)cc1,97.5% (inactive)
